SMILES strings stand for the structures. Compounds without any hit were thinned out: in the full panel of roughly 83,000, 20% have a hit.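 The test compound was applied at a single concentration to cells in 96-well plates for 48 hours, and percent growth was recorded.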 A number with no mark means an inactive call. Activity calls are given as the source filed them. How the source made its calls: active means growth percent below 10; inactive means the rest.

Among the test systems are DU-145 prostate; K-562 leukemia; MALME-3M melanoma; MDA-MB-231 breast; RXF 393 renal; SF-268 CNS; SF-295 CNS; SF-539 CNS; UACC-257 melanoma; M14 melanoma; HCT-15 colon; HT29 colon; SNB-75 CNS; SNB-19 CNS; U251 CNS; PC-3 prostate; SK-MEL-5 melanoma; UACC-62 melanoma; LOX IMVI melanoma; SK-MEL-28 melanoma.
Common to all, as to assay: NCI-60 one-dose screen, 48 h (100 = growth as untreated, 0 = no growth, -100 = all killed)
Conditions in all cases: 10 µM unless noted

`O=C(Nc1ccc(F)cc1F)c1cc(F)ccc1O`: the growth in the experiment on DU-145 prostate is 21.9%; with K-562 leukemia, 9.5% (active); in the experiment with MALME-3M melanoma, -25.7% (active); in the experiment on MDA-MB-231 breast it was 10.8%; in the experiment on RXF 393 renal, 2.57% (active); with SF-268 CNS it was 15.8%. Besides, the growth in the experiment on SF-295 CNS was 6.99% (active); in the experiment on SF-539 CNS, 17.1%; with UACC-257 melanoma it was -8.33% (active); in the experiment with M14 melanoma it was 25.6%; in the experiment with HCT-15 colon, 12.4%; in the experiment on HT29 colon, 93.4%. In addition, the growth is 10.6% in the experiment on SNB-75 CNS; 10.7% with SNB-19 CNS; 10.6% with U251 CNS; 13.5% in the experiment on PC-3 prostate; -59.1% (active) in the experiment with SK-MEL-5 melanoma; -0.318% (active) in the experiment on UACC-62 melanoma. The growth was 9.88% (active) with LOX IMVI melanoma and 21.9% in the experiment on SK-MEL-28 melanoma.
Regarding `CC(C)C(=O)Nc1ccc(-c2nc(-c3cccc(OCCN4CCOCC4)c3)c(-c3ccnc(Br)c3)[nH]2)cc1`, the growth with DU-145 prostate is 71.5%; in the experiment with K-562 leukemia, 2.82% (active); in the experiment on MALME-3M melanoma, 33.6%; in the experiment on MDA-MB-231 breast, 57.6%; in the experiment with RXF 393 renal it was -35.3% (active); in the experiment on SF-268 CNS, 60.3%. For the same molecule, the growth in the experiment with SF-295 CNS was -57.7% (active); in the experiment with SF-539 CNS, 24.3%; in the experiment on UACC-257 melanoma, 56.6%; in the experiment on M14 melanoma, 59.7%; in the experiment on HCT-15 colon, 20.1%; in the experiment on HT29 colon it was 16.9%. Also, the growth was -4.1% (active) with SNB-75 CNS; 51.4% in the experiment with SNB-19 CNS; 25% in the experiment on U251 CNS; 40.7% in the experiment on PC-3 prostate; 45.8% in the experiment with SK-MEL-5 melanoma; 33.5% in the experiment on UACC-62 melanoma. For the same molecule, the growth is 27.7% with LOX IMVI melanoma and 43.9% with SK-MEL-28 melanoma.
For `C/C(=C(/c1ccccc1)c1ccc(N2C(=O)c3cccc4c(N5CCN(C)CC5)ccc(c34)C2=O)cc1)c1ccccc1`, the growth is 82.8% in the experiment on DU-145 prostate; 9.2% (active) in the experiment with K-562 leukemia; 81.4% in the experiment with MALME-3M melanoma; 94.5% with MDA-MB-231 breast; 74.8% in the experiment on RXF 393 renal; 96.2% in the experiment on SF-268 CNS. Moreover, the growth in the experiment on SF-295 CNS was 83.3%; with SF-539 CNS, 72.3%; in the experiment with UACC-257 melanoma, 79.8%; in the experiment with M14 melanoma, 85.6%; in the experiment on HCT-15 colon, 56.8%; in the experiment with HT29 colon it was 24.8%. For the same molecule, the growth is 98.1% with SNB-75 CNS; 88.9% in the experiment on SNB-19 CNS; 75.4% in the experiment with U251 CNS; 61.4% in the experiment with PC-3 prostate; 76.3% with SK-MEL-5 melanoma; 73.5% with UACC-62 melanoma. The values for the growth in the experiment with LOX IMVI melanoma and in the experiment with SK-MEL-28 melanoma were 24.6% and 88.4%, respectively.
Take `Cc1nc2ccccc2c(/C=C/c2ccccc2)c1C(=O)/C=C/c1ccc(C(F)(F)F)cc1`: the growth in the experiment on DU-145 prostate is -88.7% (active); in the experiment with K-562 leukemia it was 1.82% (active); in the experiment on MALME-3M melanoma, -61.4% (active); in the experiment with MDA-MB-231 breast it was -43.7% (active); in the experiment on RXF 393 renal, -81.7% (active); in the experiment with SF-268 CNS, -6.77% (active). The growth was -74.2% (active) in the experiment with SF-295 CNS; -84.9% (active) with SF-539 CNS; -21.9% (active) in the experiment on UACC-257 melanoma; -31.3% (active) in the experiment on M14 melanoma; -19.9% (active) in the experiment on HCT-15 colon; 5.76% (active) in the experiment with HT29 colon. The growth in the experiment with SNB-75 CNS is -5.13% (active); in the experiment on SNB-19 CNS, -64.9% (active); in the experiment with U251 CNS, -62.1% (active); in the experiment with PC-3 prostate, -28% (active); in the experiment on SK-MEL-5 melanoma it was -78.9% (active); with UACC-62 melanoma it was -51.6% (active). Further, the growth with LOX IMVI melanoma is -87.4% (active); in the experiment on SK-MEL-28 melanoma it was -67% (active).
As for `Cc1ccc(-c2nc(N3CCN(C(=O)c4ccc(OC(F)(F)F)cc4)CC3)c3ccccc3n2)cc1`, the growth in the experiment with DU-145 prostate is 90.8%; in the experiment on K-562 leukemia it was 70%; in the experiment on MALME-3M melanoma, 104%; in the experiment with MDA-MB-231 breast, 84.3%; in the experiment on RXF 393 renal, 88.5%; in the experiment on SF-268 CNS, 71.9%. The growth in the experiment on SF-295 CNS is 93.9%; in the experiment on SF-539 CNS it was 98.2%; in the experiment on UACC-257 melanoma, 99.3%; with M14 melanoma it was 94.9%; in the experiment with HCT-15 colon, 72.8%; with HT29 colon it was 88.9%. Further, the growth in the experiment with SNB-75 CNS is 76.2%; with SNB-19 CNS it was 88.4%; in the experiment with U251 CNS, 86.1%; with PC-3 prostate it was 63.9%; in the experiment on SK-MEL-5 melanoma it was 81.5%; with UACC-62 melanoma it was 75.4%. Besides, the growth in the experiment on LOX IMVI melanoma was 89.4%; with SK-MEL-28 melanoma, 101%.
In the case of `CCCCCCCCCCCCCCCCCCOc1ccc(CC(=O)OCC[N+]2(C)CCCCC2)cc1`, the growth was 107% with DU-145 prostate; 83.9% in the experiment on K-562 leukemia; 98.8% in the experiment on MALME-3M melanoma; 100% with MDA-MB-231 breast; 102% in the experiment on RXF 393 renal; 100% in the experiment on SF-268 CNS. The growth with SF-295 CNS was 110%; in the experiment with SF-539 CNS it was 99.4%; in the experiment on UACC-257 melanoma, 96%; in the experiment on M14 melanoma it was 99.8%; in the experiment on HCT-15 colon, 97.5%; with HT29 colon, 91.4%. For the same molecule, the growth in the experiment on SNB-75 CNS was 102%; in the experiment with SNB-19 CNS, 87.5%; in the experiment with U251 CNS, 91.9%; in the experiment with PC-3 prostate it was 92.2%; in the experiment with SK-MEL-5 melanoma, 100%; in the experiment with UACC-62 melanoma it was 88.8%. In addition, the values for the growth in the experiment with LOX IMVI melanoma and in the experiment on SK-MEL-28 melanoma were 94.7% and 106%, respectively.
As for `COc1cccc(-c2nc(-c3ccc(NC(=O)c4ccccc4)cc3)[nH]c2-c2ccnc(Br)c2)c1`, the growth is 62.2% with DU-145 prostate; 2.4% (active) with K-562 leukemia; 28.7% in the experiment with MALME-3M melanoma; 34.2% with MDA-MB-231 breast; -44.3% (active) with RXF 393 renal; 51.4% in the experiment on SF-268 CNS. Moreover, the growth with SF-295 CNS was -62.5% (active); with SF-539 CNS, -5.94% (active); in the experiment on UACC-257 melanoma, 49.4%; in the experiment with M14 melanoma, 29.6%; with HCT-15 colon it was -0.905% (active); in the experiment on HT29 colon, 10.2%. The growth in the experiment with SNB-75 CNS is 10.7%; in the experiment with SNB-19 CNS, 33.6%; with U251 CNS, 30.7%; in the experiment with PC-3 prostate, 17.6%; in the experiment with SK-MEL-5 melanoma, -79.6% (active); in the experiment on UACC-62 melanoma it was 16.4%. The growth in the experiment with LOX IMVI melanoma was -55.8% (active); in the experiment on SK-MEL-28 melanoma, 37%.

These data come from PubChem BioAssay (NCI).
